# PMC7862700, “An all-to-all approach to the identification of sequence-specific readers for epigenetic DNA modifications on cytosine”
# Experiments:
# Assay in all cases: DAPPL (digital affinity profiling via proximity ligation, sequencing); 10 mM Tris-HCl pH 7.5, 50 mM NaCl, 1 mM DTT, 4% glycerol, room temperature, 30 min; GST-TFs on glutathione beads, 16-mer random dsDNA library, 0.1% formaldehyde crosslink after washing; high values mean tight binding
# Conditions in all cases: protein: recombinant; tags: N-terminal GST; dsDNA, one strand shown
# FLI1 = target: T1, FLI1 (Homo sapiens, UniProt Q01543 1-452)
# T1 sequence: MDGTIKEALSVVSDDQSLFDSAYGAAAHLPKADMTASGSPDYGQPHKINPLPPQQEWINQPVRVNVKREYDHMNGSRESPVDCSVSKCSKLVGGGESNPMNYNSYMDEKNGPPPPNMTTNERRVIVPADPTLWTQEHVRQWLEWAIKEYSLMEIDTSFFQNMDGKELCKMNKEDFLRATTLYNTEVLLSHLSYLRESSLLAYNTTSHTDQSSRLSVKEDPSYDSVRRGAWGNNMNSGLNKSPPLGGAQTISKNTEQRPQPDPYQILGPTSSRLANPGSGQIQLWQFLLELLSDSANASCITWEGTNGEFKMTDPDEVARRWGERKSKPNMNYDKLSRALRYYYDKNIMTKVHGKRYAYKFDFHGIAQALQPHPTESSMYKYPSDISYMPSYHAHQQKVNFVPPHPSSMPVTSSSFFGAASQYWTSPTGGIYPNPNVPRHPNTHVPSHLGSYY
# Summary of the method: (§1)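 The binding signal reported is, for every hexamer, its read frequency for a factor over its read frequency for the tag-only sample. Reads came from pools of yeast-expressed, GST-fused human transcription factors on glutathione beads, barcoded with DNA and mixed with that sample, which were incubated with 200 nmole of a random double-stranded 16-mer DNA library in Tris/NaCl/DTT/glycerol buffer at room temperature for 30 min. After washing, the pools were crosslinked with 0.1% formaldehyde, proximity-ligated with BsaI/T4 ligase for 1 h at 37 °C, PCR-amplified and sequenced on an Illumina NextSeq500.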
# ELK1 = target: T2, ELK1 (Homo sapiens, UniProt P19419 1-428)
# T2 sequence: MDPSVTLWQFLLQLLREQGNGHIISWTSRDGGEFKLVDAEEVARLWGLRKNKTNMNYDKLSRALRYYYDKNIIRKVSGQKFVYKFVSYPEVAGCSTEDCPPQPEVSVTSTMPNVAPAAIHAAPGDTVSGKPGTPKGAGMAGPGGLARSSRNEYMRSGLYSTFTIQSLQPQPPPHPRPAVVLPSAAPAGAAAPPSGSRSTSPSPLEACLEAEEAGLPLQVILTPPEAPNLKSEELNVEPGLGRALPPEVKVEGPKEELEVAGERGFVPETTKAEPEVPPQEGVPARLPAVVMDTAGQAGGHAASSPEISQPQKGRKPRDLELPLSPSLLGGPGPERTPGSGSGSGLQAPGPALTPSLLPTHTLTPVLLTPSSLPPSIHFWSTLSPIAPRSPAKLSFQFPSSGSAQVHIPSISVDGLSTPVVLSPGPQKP
# Summary of the method: as §1
# GABPA = target: T3, GABPA (Homo sapiens, UniProt Q06546 1-454)
# T3 sequence: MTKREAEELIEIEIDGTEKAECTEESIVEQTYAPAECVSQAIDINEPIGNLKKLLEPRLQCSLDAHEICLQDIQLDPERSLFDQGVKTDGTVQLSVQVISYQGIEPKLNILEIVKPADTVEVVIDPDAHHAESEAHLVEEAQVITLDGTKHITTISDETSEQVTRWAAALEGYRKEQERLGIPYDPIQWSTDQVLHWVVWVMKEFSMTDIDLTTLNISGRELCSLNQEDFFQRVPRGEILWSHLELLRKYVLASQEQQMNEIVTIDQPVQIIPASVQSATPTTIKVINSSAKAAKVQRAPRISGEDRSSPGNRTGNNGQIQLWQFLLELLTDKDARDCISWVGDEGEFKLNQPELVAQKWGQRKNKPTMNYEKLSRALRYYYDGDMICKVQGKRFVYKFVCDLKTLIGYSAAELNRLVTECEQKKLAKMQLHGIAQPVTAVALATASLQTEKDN
# Summary of the method: as §1
# ERG = target: T4, ERG (Homo sapiens, UniProt P11308 1-479)
# T4 sequence: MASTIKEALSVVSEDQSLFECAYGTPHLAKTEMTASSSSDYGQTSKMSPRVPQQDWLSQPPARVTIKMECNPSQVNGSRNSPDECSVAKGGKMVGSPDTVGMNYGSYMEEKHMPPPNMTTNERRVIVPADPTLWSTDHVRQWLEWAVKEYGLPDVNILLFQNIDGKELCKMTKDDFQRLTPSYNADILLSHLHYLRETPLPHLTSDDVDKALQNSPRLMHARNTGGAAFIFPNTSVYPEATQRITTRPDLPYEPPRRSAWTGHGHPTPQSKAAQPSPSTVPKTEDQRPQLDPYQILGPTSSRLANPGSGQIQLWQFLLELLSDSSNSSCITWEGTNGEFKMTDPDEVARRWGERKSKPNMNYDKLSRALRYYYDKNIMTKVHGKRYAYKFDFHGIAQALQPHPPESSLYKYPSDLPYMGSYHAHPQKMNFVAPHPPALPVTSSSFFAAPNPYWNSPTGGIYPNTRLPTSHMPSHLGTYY
# Summary of the method: as §1
# ELF1 = ELF1 (Homo sapiens, UniProt P32519 1-619)
# Summary of the method: as §1
# EHF = target: T5, EHF (Homo sapiens, UniProt Q9NZC4 1-300)
# T5 sequence: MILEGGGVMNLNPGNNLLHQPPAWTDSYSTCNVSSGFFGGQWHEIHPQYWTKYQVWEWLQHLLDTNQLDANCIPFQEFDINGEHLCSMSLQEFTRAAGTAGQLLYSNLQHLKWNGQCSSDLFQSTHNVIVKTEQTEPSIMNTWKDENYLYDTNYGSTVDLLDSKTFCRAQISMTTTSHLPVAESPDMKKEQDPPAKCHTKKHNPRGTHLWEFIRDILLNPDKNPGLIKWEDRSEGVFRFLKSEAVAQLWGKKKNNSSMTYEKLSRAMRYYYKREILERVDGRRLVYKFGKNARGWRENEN
# Summary of the method: as §1
# SPI1 = SPI1 (Homo sapiens, UniProt P17947 1-270)
# Summary of the method: as §1
# ELK3 = target: T6, ELK3 (Homo sapiens, UniProt P41970 1-407)
# T6 sequence: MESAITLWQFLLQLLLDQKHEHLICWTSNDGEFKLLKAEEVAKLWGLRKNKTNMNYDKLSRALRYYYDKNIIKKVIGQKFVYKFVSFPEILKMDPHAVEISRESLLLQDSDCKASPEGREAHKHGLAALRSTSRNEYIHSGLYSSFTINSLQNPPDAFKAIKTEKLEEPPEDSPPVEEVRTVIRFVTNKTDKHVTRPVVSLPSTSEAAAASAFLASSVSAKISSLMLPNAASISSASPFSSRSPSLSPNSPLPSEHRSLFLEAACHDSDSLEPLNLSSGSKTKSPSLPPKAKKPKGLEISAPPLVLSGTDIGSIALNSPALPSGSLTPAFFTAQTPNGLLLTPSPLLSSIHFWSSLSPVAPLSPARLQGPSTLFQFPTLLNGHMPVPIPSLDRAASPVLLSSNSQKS
# Summary of the method: as §1
# FEV = target: T7, FEV (Homo sapiens, UniProt Q99581 1-238)
# T7 sequence: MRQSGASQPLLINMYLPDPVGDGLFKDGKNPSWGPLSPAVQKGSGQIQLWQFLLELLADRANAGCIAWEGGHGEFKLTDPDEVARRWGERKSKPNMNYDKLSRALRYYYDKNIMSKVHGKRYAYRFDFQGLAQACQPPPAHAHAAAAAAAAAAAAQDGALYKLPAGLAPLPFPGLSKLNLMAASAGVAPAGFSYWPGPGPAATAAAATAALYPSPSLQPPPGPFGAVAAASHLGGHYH
# Summary of the method: as §1
# ETV5 = ETV5 (Homo sapiens, UniProt P41161 1-510)
# Summary of the method: as §1
# SPIC = target: T8, SPIC (Homo sapiens, UniProt Q8N5J4 1-248)
# T8 sequence: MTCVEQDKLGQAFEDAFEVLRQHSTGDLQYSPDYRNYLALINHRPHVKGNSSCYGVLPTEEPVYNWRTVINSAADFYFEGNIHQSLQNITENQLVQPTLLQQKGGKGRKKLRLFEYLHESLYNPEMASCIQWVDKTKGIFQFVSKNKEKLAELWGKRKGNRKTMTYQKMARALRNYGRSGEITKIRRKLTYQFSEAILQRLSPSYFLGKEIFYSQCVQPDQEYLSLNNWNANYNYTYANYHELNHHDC
# Summary of the method: as §1
# ELF4 = ELF4 (Homo sapiens, UniProt Q99607 1-663)
# Summary of the method: as §1
# ERF = target: T9, ERF (Homo sapiens, UniProt P50548 1-548)
# T9 sequence: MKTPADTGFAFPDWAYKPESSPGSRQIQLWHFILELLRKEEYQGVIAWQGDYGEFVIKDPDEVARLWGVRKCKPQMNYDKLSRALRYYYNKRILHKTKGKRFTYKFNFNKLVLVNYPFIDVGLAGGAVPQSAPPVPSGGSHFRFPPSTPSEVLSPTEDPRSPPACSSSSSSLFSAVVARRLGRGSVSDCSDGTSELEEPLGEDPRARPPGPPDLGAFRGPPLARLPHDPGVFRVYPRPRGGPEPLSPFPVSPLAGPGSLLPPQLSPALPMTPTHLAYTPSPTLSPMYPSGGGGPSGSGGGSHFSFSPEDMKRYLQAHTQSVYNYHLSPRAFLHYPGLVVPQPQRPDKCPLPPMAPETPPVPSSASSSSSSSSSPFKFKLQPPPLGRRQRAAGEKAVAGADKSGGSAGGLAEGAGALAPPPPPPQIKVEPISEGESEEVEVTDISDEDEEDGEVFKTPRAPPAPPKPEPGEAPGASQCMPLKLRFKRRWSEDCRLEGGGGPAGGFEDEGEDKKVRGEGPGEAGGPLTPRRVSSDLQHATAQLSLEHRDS
# Summary of the method: as §1
# ETS2 = target: T10, ETS2 (Homo sapiens, UniProt P15036 1-469)
# T10 sequence: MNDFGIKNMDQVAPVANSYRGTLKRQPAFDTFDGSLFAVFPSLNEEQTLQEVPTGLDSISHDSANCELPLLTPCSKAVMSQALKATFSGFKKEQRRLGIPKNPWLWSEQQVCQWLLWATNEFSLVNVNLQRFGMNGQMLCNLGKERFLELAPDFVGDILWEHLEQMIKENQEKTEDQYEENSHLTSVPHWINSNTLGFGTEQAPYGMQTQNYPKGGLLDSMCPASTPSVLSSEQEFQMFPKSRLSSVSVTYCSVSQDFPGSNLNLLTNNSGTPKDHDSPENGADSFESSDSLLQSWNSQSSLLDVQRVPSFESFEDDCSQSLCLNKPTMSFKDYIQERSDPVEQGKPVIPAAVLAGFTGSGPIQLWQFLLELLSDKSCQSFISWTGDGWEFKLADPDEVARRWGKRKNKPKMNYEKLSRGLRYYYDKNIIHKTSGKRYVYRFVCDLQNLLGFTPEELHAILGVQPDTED
# Summary of the method: as §1
# SPDEF = target: T11, SPDEF (Homo sapiens, UniProt O95238 1-335)
# T11 sequence: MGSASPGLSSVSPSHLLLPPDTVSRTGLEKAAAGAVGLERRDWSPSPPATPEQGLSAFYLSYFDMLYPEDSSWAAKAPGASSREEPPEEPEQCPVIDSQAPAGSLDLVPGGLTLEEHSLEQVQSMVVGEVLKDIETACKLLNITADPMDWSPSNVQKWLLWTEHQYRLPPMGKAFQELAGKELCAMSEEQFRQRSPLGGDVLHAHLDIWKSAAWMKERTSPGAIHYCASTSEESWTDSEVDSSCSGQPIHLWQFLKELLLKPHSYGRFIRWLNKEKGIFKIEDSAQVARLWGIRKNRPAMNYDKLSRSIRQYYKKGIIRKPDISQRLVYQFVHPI
# Summary of the method: as §1
# ETV3 = target: T12, ETV3 (Homo sapiens, UniProt P41162-2 1-143)
# T12 sequence: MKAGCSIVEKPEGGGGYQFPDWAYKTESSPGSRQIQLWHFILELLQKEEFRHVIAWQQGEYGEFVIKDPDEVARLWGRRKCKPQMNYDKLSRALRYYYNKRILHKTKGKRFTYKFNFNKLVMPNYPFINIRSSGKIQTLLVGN
# Summary of the method: as §1
# ETV6 = ETV6 (Homo sapiens, UniProt P41212 1-452)
# Summary of the method: as §1
# Sequence of ELF1 (P32519 whole entry): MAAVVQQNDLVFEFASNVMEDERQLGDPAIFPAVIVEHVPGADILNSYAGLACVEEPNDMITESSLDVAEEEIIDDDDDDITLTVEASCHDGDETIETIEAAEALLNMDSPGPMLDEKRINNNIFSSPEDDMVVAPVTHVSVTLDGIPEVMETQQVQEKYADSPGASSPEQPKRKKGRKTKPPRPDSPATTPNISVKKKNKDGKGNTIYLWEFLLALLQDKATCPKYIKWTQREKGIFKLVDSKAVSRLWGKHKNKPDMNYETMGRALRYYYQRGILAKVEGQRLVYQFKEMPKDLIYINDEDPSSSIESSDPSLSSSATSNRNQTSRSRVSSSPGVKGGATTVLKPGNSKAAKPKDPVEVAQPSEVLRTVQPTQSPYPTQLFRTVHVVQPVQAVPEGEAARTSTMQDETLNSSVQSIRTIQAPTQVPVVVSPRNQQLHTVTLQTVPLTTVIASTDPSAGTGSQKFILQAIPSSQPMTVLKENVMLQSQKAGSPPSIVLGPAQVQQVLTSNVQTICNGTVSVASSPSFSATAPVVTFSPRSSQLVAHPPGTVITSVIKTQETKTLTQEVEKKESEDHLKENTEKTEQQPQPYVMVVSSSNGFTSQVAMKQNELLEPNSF
# Sequence of ELF4 (Q99607 whole entry): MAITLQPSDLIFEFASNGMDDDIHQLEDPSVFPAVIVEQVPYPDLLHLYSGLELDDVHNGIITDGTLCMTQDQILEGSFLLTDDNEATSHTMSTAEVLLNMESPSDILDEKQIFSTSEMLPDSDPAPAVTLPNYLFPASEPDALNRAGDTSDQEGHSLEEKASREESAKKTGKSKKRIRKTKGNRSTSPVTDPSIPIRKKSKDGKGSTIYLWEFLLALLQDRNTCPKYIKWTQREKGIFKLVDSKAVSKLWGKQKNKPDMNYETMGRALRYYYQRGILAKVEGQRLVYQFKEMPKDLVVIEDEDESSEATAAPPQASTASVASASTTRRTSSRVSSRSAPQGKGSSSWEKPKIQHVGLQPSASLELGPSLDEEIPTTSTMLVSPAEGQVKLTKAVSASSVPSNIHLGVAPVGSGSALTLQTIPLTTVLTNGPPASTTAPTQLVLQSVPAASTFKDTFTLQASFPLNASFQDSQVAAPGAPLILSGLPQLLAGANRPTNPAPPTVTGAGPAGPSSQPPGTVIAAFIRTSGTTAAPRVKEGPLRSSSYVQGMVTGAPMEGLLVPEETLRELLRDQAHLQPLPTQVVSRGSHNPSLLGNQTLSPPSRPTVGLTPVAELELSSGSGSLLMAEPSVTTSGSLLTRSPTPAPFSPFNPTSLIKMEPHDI
# Sequence of ETV6 (P41212 whole entry): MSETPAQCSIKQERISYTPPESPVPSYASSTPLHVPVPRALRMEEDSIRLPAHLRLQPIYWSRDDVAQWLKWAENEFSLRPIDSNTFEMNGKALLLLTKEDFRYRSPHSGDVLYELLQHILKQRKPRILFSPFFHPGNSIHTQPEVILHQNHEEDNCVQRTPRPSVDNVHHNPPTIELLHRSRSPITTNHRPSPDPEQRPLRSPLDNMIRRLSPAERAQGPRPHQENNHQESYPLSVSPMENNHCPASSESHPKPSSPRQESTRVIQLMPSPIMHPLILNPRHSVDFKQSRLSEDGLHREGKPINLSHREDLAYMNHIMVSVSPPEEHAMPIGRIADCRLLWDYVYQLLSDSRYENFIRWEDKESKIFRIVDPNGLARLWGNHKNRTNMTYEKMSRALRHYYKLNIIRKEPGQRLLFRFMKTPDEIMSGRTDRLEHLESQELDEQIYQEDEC
# Sequence of ETV5 (P41161 whole entry): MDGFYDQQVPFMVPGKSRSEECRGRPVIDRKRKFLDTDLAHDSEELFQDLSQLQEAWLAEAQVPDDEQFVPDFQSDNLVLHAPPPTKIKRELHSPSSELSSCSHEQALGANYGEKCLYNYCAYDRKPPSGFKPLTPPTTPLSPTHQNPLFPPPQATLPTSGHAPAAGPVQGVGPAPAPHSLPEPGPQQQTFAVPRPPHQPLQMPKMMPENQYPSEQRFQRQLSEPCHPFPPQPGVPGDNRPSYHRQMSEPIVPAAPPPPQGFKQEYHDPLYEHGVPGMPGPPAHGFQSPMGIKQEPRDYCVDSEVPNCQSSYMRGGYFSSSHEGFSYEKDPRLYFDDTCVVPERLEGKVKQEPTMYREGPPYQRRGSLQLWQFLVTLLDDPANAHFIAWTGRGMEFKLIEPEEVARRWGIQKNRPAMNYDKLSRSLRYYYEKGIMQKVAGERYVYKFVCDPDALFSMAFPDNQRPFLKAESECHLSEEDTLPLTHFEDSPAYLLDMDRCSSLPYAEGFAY
sequence,measurement,setting,value
CCATGC,binding signal,FLI1,"1.04 fold enrichment (6-mer frequency, TF over GST control)"
same,binding signal,ELK1,"1.1 fold enrichment (6-mer frequency, TF over GST control)"
same,binding signal,GABPA,"1.09 fold enrichment (6-mer frequency, TF over GST control)"
same,binding signal,ERG,"1.09 fold enrichment (6-mer frequency, TF over GST control)"
same,binding signal,ELF1,"1.13 fold enrichment (6-mer frequency, TF over GST control)"
same,binding signal,EHF,"1.15 fold enrichment (6-mer frequency, TF over GST control)"
same,binding signal,SPI1,"1.01 fold enrichment (6-mer frequency, TF over GST control)"
same,binding signal,ELK3,"1.04 fold enrichment (6-mer frequency, TF over GST control)"
same,binding signal,FEV,"1.1 fold enrichment (6-mer frequency, TF over GST control)"
same,binding signal,ETV5,"1.11 fold enrichment (6-mer frequency, TF over GST control)"
same,binding signal,SPIC,"1 fold enrichment (6-mer frequency, TF over GST control)"
same,binding signal,ELF4,"1.08 fold enrichment (6-mer frequency, TF over GST control)"
same,binding signal,ERF,"1.01 fold enrichment (6-mer frequency, TF over GST control)"
same,binding signal,ETS2,"1.03 fold enrichment (6-mer frequency, TF over GST control)"
same,binding signal,SPDEF,"1.06 fold enrichment (6-mer frequency, TF over GST control)"
same,binding signal,ETV3,"1.12 fold enrichment (6-mer frequency, TF over GST control)"
same,binding signal,ETV6,"1.12 fold enrichment (6-mer frequency, TF over GST control)"
